Results on five compounds are retold here after PubChem BioAssay.

The structures appear in SMILES notation. Values joined by “and” are separate entries in the source; they are usually repeats but may differ in a detail not shown here. Identical values can stand only once. Active and inactive are the calls of the source.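 The calls were made as follows, unless noted: active = inhibition at or above 50% relative to wild type and mutant plate controls; inactive = inhibition below 50%.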

The nature of assay [1]: inhibitors of TNFa-induced NFkB p65 translocation, primary screen, imaging, HUVEC, MLSMR starter and 10KST1 sets (AID 438;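 active = inhibition above 20% together with a positive visual image hit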;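 also: compound added about 3h40 before a 20 min TNFalpha stimulation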;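 as to inhibition: signal is the nuclear over cytoplasmic p65 intensity ratio per well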). Particulars: HUVEC TNFa-induced p65 nuclear translocation; cell count: measured here: nuclei count (cytotoxicity indicator), at 2.08 µM unless noted; inhibition: at 2 µM, stronger effect = higher value unless noted.
Assay [2] is described as follows: inhibitors of mutant huntingtin aggregation, primary screen, imaging, exon1htt(103Q)mCFP cells, high-content imaging (AID 483;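 active = visual image review flags a hit and inhibition of aggregation exceeds 20%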;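 also: compound exposure lasted 3 days before fixation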;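 as to nuclei count: percent of the per-plate median nuclei count of sample wells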). Particulars: exon1htt(103Q)mCFP cell line, aggregate imaging, at 2 µM; inhibition of aggregation: stronger effect = higher value; nuclei count: measured here: cell count, toxicity.
A short description of assay [3]: inhibitors of E-selectin induction by TNFa, primary screen, imaging, HUVEC, immunofluorescence, MLSMR starter and 10KST1 sets (AID 487;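 active = visually confirmed hit in the image check and inhibition above 20%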;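 as to inhibition: signal is fraction of cell area covered by stained E-selectin grains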;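 as to nuclei count: 100% = median nuclei count of all wells on the same plate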). Particulars: HUVEC TNFalpha-induced E-selectin immunofluorescence imaging, at 2 µM; inhibition: stronger effect = higher value; nuclei count: measured here: cell number, toxicity.
A short description of assay [4]: DUSP6 inhibitors restoring Erk phosphorylation by chemical complementation, primary imaging in DUSP6-transfected HeLa (AID 609;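 active = compounds giving at least 50% inhibition in the cell-based MKP-3 phosphatase rescue imaging test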;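 as to inhibition: phospho-Erk level distribution per well compared with pooled transfected vehicle control wells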). Particulars: HeLa MKP-3 transfected, phospho-Erk imaging KS statistic, at 10 µM.
Assay [5] has as its target Dual specificity protein phosphatase 6 (Homo sapiens) (UniProt Q16828). The assay is described as above. Particulars: HeLa MKP-3 transfected, phospho-Erk imaging KS statistic, at 10 µM, stronger effect = higher value.
Assay [6] deals with Voltage-gated potassium channel subunit beta-2 (Rattus norvegicus) (UniProt P62483). As to the kind of experiment: KvBeta enzyme negative modulators, primary screen, biochemical, NADPH fluorescence (AID 622;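 active = fluorescence slope higher than the sample average by over 3 SD, cut at about -0.22 in these data, passing the limit was not always enough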;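 also: slope of raw intensity against log time taken from 70 to 1610 s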). Particulars: recombinant KvBeta, 4-cyanobenzaldehyde reduction, at 10 µM, stronger effect = higher value.
For assay [7] the target is unchanged. As to the kind of experiment: KvBeta positive modulators, primary screen, biochemical, NADPH fluorescence (AID 623;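 active = NADPH fluorescence slope more negative than the mean of all samples by about 3 SD, 99.7% confidence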;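 also: fluorescence intensity change per second fitted from 20 to 320 s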). Particulars: Recombinant KvBeta, NADPH fluorescence decrease slope, 10 min; at 10 µM; stronger effect = lower value.
For assay [8], the target named is Alpha-2C adrenergic receptor (Homo sapiens) (UniProt P18825). As to the kind of experiment: modulators of alpha2C/GIRK thallium flux, primary screen, cell-based, HEK293 alpha2C/GIRK1/2 (AID 624;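 active = fluorescence slope after compound addition differing from the mean of all screened samples at 99.7% confidence, in either direction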;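 also: slope of fluorescence ratio to pre-addition baseline per second over 15 to 24 s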). Particulars: thallium flux BTC fluorescence, at 10 µM, actives lie on both sides.
Assay [9] can be described thus: inhibitors of larval lipid processing in zebrafish, primary screen, whole organism, PED6 fluorescence, gall bladder and intestine (AID 686;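 active = a full or partial loss of lipid-probe fluorescence in the fish gall bladder, intestine or both, judged by eye; inactive = no fluorescence loss, or compound toxic to the fish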;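 also: larvae 5 to 7 days old with five fish per well; signal comes from phospholipase A2 cleavage of quenched PED6 carried via bile; overnight exposure to compound and PED6 before scoring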). Particulars: Zebrafish larvae PED6 lipid processing, fluorescence scoring.
Assay [10] can be described thus: inhibitors of Chlamydomonas gravitaxis, primary screen, whole organism, Chlamydomonas reinhardtii, WT vs cilia-less mutant, absorbance, 96-well (AID 463189).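 Also: 0% = wild type cc124 cells in DMSO and 100% = ciliumless bld1 mutant cells.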 Particulars: OD600 absorbance, 2 days, at 10 µM, stronger effect = higher value.
Assay [11] can be described thus: inhibitors of Sendai virus-induced IRF3 signaling, primary screen, TLR/RLR signaling modifier project, cell-based, Sendai virus stimulus, luciferase, 10K MLSCN set (AID 602276;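 active = inhibition at or above 50% at 10 µM; inactive = inhibition below 50%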;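 also: firefly luciferase from ISG56 promoter only with Renilla not read in this screen; 0% = Sendai virus plus DMSO and 100% = medium plus DMSO without virus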). Particulars: HEK293 RL24 IRF3 luciferase reporter, at 10 µM, stronger effect = higher value. Background: A reporter such as luciferase makes a cellular process visible.
Assay [12] in a line: inhibitors of poly I:C-induced TLR3 signaling, primary screen, cell-based, poly I:C stimulus, luciferase, 10K MLSCN set (AID 602277;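 active = inhibition of the reporter signal at or above 50%; inactive = inhibition below 50%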). Particulars: HEK293-TLR3 RL24 IRF3 luciferase reporter, at 10 µM, stronger effect = higher value.
[13] abbreviates: measured here: cell density z-score.
[14] abbreviates: measured here: nuclear c-Myc green intensity z-score.
The mark [15] stands for this setting: measured here: nuclear pErk red intensity z-score, stronger effect = higher value.

Sequence of Alpha-2C adrenergic receptor (Homo sapiens) (P18825 whole entry, looked up): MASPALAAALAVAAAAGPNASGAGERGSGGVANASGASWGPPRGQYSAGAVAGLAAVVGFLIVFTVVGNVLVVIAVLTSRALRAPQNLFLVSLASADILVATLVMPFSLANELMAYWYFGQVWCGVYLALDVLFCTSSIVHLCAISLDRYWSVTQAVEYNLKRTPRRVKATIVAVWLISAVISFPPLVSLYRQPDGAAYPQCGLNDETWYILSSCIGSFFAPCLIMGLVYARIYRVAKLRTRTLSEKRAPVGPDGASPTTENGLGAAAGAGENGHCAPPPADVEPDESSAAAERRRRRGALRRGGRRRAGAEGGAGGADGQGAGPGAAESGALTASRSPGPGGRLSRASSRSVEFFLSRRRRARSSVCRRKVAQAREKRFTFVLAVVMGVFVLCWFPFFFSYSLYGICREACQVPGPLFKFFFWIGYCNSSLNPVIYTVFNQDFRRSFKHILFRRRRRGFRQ
Sequence of Dual specificity protein phosphatase 6 (Homo sapiens) (Q16828 whole entry, looked up): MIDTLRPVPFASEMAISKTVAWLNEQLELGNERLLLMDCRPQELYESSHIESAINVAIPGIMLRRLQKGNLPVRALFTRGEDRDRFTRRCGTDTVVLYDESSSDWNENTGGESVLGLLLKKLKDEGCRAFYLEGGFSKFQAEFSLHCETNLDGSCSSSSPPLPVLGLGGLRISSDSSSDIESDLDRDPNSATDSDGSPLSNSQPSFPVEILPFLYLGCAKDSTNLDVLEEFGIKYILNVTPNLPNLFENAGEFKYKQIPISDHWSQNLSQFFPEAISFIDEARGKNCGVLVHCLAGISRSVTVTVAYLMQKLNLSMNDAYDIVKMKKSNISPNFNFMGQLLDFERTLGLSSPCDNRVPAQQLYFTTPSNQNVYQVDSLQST
Sequence of Voltage-gated potassium channel subunit beta-2 (Rattus norvegicus) (P62483 whole entry, looked up): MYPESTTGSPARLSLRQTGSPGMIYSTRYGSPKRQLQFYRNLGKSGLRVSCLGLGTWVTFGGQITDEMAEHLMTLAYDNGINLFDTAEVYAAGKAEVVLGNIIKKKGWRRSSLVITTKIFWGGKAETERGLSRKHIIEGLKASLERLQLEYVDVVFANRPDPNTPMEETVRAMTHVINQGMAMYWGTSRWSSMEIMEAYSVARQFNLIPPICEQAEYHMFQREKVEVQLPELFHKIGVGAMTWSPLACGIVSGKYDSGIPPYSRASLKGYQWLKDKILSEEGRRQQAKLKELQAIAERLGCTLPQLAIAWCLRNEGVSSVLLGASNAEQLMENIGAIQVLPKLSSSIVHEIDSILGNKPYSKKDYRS

Compound `C#CCN(C)C(C)Cc1ccccc1` (stereo not drawn) gave a cell count in assay [1] of 624. Also, the inhibition (usually the relative decrease from the control value, in per cent) is -1.1% (inactive) in [1]; -90.1% (inactive) in assay [3]; 8% (inactive) in assay [5]; 10.4% (inactive) in assay [10]; 16.5% (inactive) in [11]; 40.6% (inactive) in [12]. The inhibition of aggregation in assay [2] was 13.6% (inactive). Moreover, the nuclei count in [2] worked out at 96.7%; in assay [3] it was 124%. The results for the z-score in [4] (setting [13]), in [4] (setting [14]) and in assay [4] (setting [15]) were -0.521, 1.36 and 0.296, respectively. The fluorescence slope in assay [6] was -0.447 (inactive). Moreover, in assay [7], the NADPH fluorescence slope is -7.1e-05 (inactive). The slope in [8] was 0.00486 (inactive). In addition, the outcome in assay [9] was inactive.
Compound `Clc1ccc(COC(Cn2ccnc2)c2ccc(Cl)cc2Cl)c(Cl)c1` (stereo not drawn) yielded a cell count in [1] of 692. Moreover, the inhibition in assay [1] was -0.4% [at 2 µM, stronger effect = higher value, 0% TNFa-plus-vehicle, 100% no-TNFa wells] (inactive); in [3], -73.1% (inactive); in [5] it was 31.1% [cells stimulated with TPA for 15 min] (inactive); in assay [10], 36.1% (inactive); in [11] it was 15.4% (inactive); in assay [12], 32.2% (inactive). The nuclei count in assay [3] worked out at 144%. Besides, the z-score in assay [4] (measured here: cell density z-score, cells stimulated with TPA for 15 min) was -0.0883; in assay [4] (measured here: nuclear c-Myc green intensity z-score, cells stimulated with TPA for 15 min) it was 1.51; in [4] (measured here: nuclear pErk red intensity z-score, stronger effect = higher value, cells stimulated with TPA for 15 min), -0.416. Further, the fluorescence slope in [6] was -0.515 (inactive). Moreover, in assay [7], the NADPH fluorescence slope was -3.4e-05 (inactive). In [8], the slope is 0.00694 (inactive). For the same compound, the outcome in assay [9] is “inactive; toxic [screened at 20 µM (by protocol)]”.
In assay [1], `CN1[C@@H]2CC[C@H]1CC(OC(=O)C1C=Nc3ccccc31)C2` (stereo partly drawn) had a cell count of 619. Moreover, the inhibition in assay [1] was 0.8% (inactive); in assay [3] it was -33.8% (inactive); in [5], 8% (inactive); in assay [10], -4.66% (inactive); in [11], -81.8% (inactive); in assay [12] it was 52.8% (active). For the same compound, in assay [2], the inhibition of aggregation is -36% (inactive). Also, the nuclei count in assay [2] was 99.6%; in [3], 116%. Further, the z-score in [4] (setting [13]) is -1.01; in assay [4] (setting [14]), -0.312; in [4] (setting [15]), 0.0205. The fluorescence slope in [6] is -0.448 (inactive). For the same compound, in assay [7], the NADPH fluorescence slope is -6.1e-05 (inactive). For the same compound, in [8], the slope was 0.00567 (inactive). The compound was called inactive in [9].
As for `C=CCn1c(O)c(C=NCCN(C)C)c(=O)[nH]c1=O`, the cell count in [1] stood at 342. Moreover, the inhibition in assay [1] was -5% (inactive); in assay [3], 9.5% (inactive); in [5] it was 19.3% (inactive); in assay [10], -19.1% (inactive); in assay [11], -1.86% (inactive); in [12], -11.3% (inactive). Moreover, in [2], the inhibition of aggregation is -0.9% (inactive). Also, the nuclei count was 97.7% in [2] and 97.2% in assay [3]. The z-score in assay [4] (setting [13]) was 0.486; in assay [4] (setting [14]), -0.511; in assay [4] (setting [15]), -0.0175. In addition, the fluorescence slope in assay [6] is -0.462 (inactive). Also, the NADPH fluorescence slope in assay [7] is -0.000118 (inactive). Also, the slope in assay [8] is 0.00873 (inactive). Moreover, in assay [9], the compound was classed as inactive.
`C[N+]1(C)CCN(c2ccccc2)CC1` displayed a cell count in assay [1] of 637. In addition, the inhibition in assay [1] is -3.4% (inactive); in [3], -66.8% (inactive); in [5], 19% (inactive); in assay [10], 7.37% (inactive) and 14.5% (inactive); in [11] it was 0.511% (inactive); in assay [12] it was 51.8% (active). Moreover, in assay [2], the inhibition of aggregation was -27% (inactive). Besides, the nuclei count in [2] came out at 102%; in [3] it was 118%. Moreover, the z-score in [4] (setting [13]) is 1.65; in assay [4] (setting [14]), -1.1; in assay [4] (setting [15]), -0.542. Besides, the fluorescence slope in assay [6] is -0.439 (inactive). For the same compound, the NADPH fluorescence slope in assay [7] is -4.1e-05 (inactive). The slope in [8] was 0.00481 (inactive). Also, in [9], the result was inactive.
